rCAG binder – binds r(CAG) RNA repeats; r(CAG) RNA repeat, TO-PRO-1 dye displacement fluorescence; inhibition, % at 3 µM; hit rate 1.3% among 370,000; AID 651821;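 active = inhibition above the plate cutoff, the mean of all test compounds on that plate plus 3 SD, cut at about 35% in these data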;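 also: 0% = DMSO alone and 100% = 100 µM mitoxantrone as full dye displacement; higher means more dye released from RNA so lower well fluorescence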
DSG3 Ab inh – blocks pemphigus antibody binding to human desmoglein-3. P32926. DSG3-coupled beads, scFv-anti-DSG3-GFP binding, flow cytometry; hits give low values. binding (percent of control), % at 10 µM. hit rate 0.48% among 310,000;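 active = binding more than 3 SD below its plate's average and above zero; inconclusive = below that plate limit but binding exactly zero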;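 also: hits lower antibody fragment binding to DSG3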
KLK7 zymogen act – activators of human kallikrein-7 zymogen; P49862; purified proKLK7, EDANS-DABCYL substrate fluorescence; 100% is mature enzyme control, 0% vehicle; activation, % at 7 µM; hit rate 0.9% among 370,000; AID 652039;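 active = activation above the mean of all tested compounds plus 3 SD, computed per campaign excluding outliers beyond control limits, cut at about 13% in these data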
ADAM17 inh – ADAM17 inhibition, QFRET primary screen; P78536; recombinant ADAM17, EDANS/DABCYL FRET peptide cleavage; inhibition, % at 6.95 µM; hit rate 0.83% among 370,000;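 active = inhibition above the mean of compounds lying between control limits plus 3 SD, set per campaign, cut at about 8.5% in these data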;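 also: 0% = DMSO-only wells as the low control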
Target sequence (P78536 215-824 limits assumed): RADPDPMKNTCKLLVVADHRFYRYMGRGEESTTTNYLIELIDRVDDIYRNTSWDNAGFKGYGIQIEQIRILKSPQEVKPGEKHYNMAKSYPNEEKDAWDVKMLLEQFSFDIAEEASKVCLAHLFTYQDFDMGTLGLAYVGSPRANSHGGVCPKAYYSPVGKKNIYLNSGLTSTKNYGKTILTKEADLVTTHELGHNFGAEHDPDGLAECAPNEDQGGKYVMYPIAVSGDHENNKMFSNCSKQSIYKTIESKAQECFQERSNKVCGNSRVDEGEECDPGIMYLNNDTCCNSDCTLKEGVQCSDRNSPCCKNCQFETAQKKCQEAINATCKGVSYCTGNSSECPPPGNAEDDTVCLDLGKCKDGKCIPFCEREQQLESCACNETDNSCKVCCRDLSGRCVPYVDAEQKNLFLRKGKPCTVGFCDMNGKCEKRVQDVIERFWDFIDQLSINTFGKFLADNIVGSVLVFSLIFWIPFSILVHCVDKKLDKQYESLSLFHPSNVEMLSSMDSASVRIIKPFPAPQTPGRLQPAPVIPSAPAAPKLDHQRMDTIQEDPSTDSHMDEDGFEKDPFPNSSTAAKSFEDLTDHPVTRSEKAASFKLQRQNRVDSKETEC
ADAM10 inh – inhibitors of human ADAM10 | O14672 | recombinant ADAM10, EDANS/DABCYL FRET peptide cleavage, 3 h | inhibition, % at 7 µM | hit rate 0.62% among 370,000;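 active = inhibition above a per-campaign cutoff equal to the mean of compounds falling between control-based bounds plus 3 SD, cut at about 20% in these data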;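 also: 0% = DMSO wells while the 100% control is not disclosed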
MPTP inh – permeability transition pore inhibition; isolated mouse mitochondria, Ca2+ swelling absorbance, 30 min; inhibition, % at 10 µM; hit rate 1.4% among 360,000; AID 602449;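 active = inhibition of 50% or more, scaled per plate between neutral and stimulator controls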;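 also: 0% = DMSO wells given calcium and 100% = 1 mM EGTA wells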
rCAG binder conf – r(CAG) RNA repeat binding, confirmation; shares compounds with rCAG binder; TO-PRO-1 dye displacement fluorescence; inhibition, % at 3 µM; hit rate 70% among 4,300;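 active = inhibition above a per-plate cutoff, the mean inhibition of sample wells plus 3 SD, cut at about 35% in these data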;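 also: loss of TO-PRO-1 fluorescence as compound displaces dye from 1x1 AA loop RNA; 0% = DMSO only wells and 100% = 100 µM mitoxantrone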
DNA CAG counter – counter-screen for rCAG RNA binders: DNA CAG dye complex inhibitors | shares compounds with rCAG binder | d(CAG) DNA oligo TO-PRO-1 dye displacement, fluorescence | inhibition, % at 3 µM | hit rate 94% among 4,300;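 active = inhibition above its plate's cutoff, the mean test-well inhibition plus 3 SD, cut at about 4.8% in these data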;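 also: 0% = DNA dye mix with DMSO and 100% = 100 µM mitoxantrone; hits displace the dye from DNA and so lower well fluorescence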
dCAG dye DR – DNA CAG dye complex inhibition, dose response counter-screen; shares compounds with rCAG binder; DNA CAG/GTC duplex TO-PRO-1 dye displacement fluorescence; IC50, µM; hit rate 20% among 250; in the data active = IC50 below about 10 µM
ADAM10 confirm – confirmation of inhibitors of human ADAM10 | inhibition, % at 6.95 µM | AID 743208 | shares compounds with ADAM10 inh | hit rate 1% among 2,100 | ADAM10 QFRET peptide cleavage, EDANS fluorescence;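 active = inhibition above about 20% chosen separately for each screening run, limit read from the data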;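 also: 0% = DMSO wells and 100% = marimastat wells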
ADAM17 counter – inhibits human ADAM17 in ADAM10 exosite counter-screen; shares compounds with ADAM10 inh; ADAM17 QFRET peptide cleavage, EDANS fluorescence; inhibition, % at 6.95 µM; hit rate 0.5% among 2,100; AID 743214;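 active = mean triplicate inhibition above the solvent-only control wells' mean plus 3 SD, cut at about 12% in these data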;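 also: 0% = DMSO wells and 100% = marimastat wells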
ADAM10 counter – inhibits human ADAM10 in ADAM17 exosite counter-screen. hit rate 47% among 2,900. recombinant ADAM10, EDANS/DABCYL FRET peptide cleavage, 3 h. inhibition, % at 6.95 µM. shares compounds with ADAM17 inh;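 active = mean inhibition over the triplicate runs exceeds the activity threshold set in the earlier primary screen, cut at about 20% in these data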;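 also: 0% = DMSO wells and 100% = marimastat wells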
ADAM17 confirm – confirmation of inhibitors of human ADAM17; shares compounds with ADAM17 inh; recombinant ADAM17, EDANS/DABCYL QFRET peptide cleavage; inhibition, % at 6.95 µM; hit rate 65% among 2,900; AID 743257;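 active = mean inhibition across replicates above the hit cutoff set in the primary screen, cut at about 8.5% in these data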;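 also: 0% = DMSO wells and 100% = marimastat wells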
* hit, by the source's call; i = inactive; ? = inconclusive; . = not tested or not shown. An excerpt weighted towards active compounds, which were near 4.7% of everything screened.

SMILES	rCAG binder	DSG3 Ab inh	KLK7 zymogen act	ADAM17 inh	ADAM10 inh	MPTP inh	rCAG binder conf	DNA CAG counter	ADAM10 confirm	ADAM17 counter	others
O=C(NCc1ccccc1F)Nc1nnc([C@@H]2C[C@H](O)[C@@H](CO)O2)s1	3	.	1	-2	-3	-2	.	.	.	.
O=[N+]([O-])c1ccc(N/N=C/c2c[nH]c3ccccc23)cc1	56*	112	4	9.6*	17	6	26	20*	.	.	ADAM10 counter=17;ADAM17 confirm=8
COCCCn1c(C(=O)N2CC(C)OC(C)C2)cc2c(=O)n3cccc(C)c3nc21 (centres undefined)	.	104	.	.	.	2	.	.	.	.
COc1ccc(CC(=O)NCc2n[nH]c(=S)n2-c2cccc(C)c2)cc1	0	100	0	-3	-4	1	.	.	.	.
Cc1c(NC(=O)/C(C#N)=C/c2ccc(-c3ccccc3Cl)o2)c(=O)n(-c2ccccc2)n1C	7	101	0	7	7	1	.	.	.	.
COc1ccc(CCN2C(=O)CCC2(C)c2nnnn2-c2c(C)cccc2C)cc1OC (centres undefined)	0	.	1	-4	-7	-2	.	.	.	.
O=C1CC(c2ccco2)CC(O)=C1C=Nc1cc(Cl)ccc1O (centres undefined)	37*	112	-1	11*	18	2	17	6.0*	.	.	ADAM10 counter=-30;ADAM17 confirm=-6
O=C(OCC#CCSc1nnc(-c2cccc3ccccc23)o1)c1ccc(F)nc1	.	.	.	-18	-60	.	.	.	.	.
CCOC(=O)C1=C(C)Nc2ccccc2N/C1=N\S(=O)(=O)c1ccc(Cl)cc1	35*	?	-1	12*	0	4	27	4.9*	.	.	ADAM10 counter=4;ADAM17 confirm=5
CN(C)/C=C(\C#N)C(=O)Nc1ccc(O)cc1F	-2	103	0	-4	-6	-1	.	.	.	.
O=C(COc1ccccc1Cl)Nc1cc(NC(=O)COc2ccccc2Cl)cc(C(=O)O)c1	9	99	0	-1	-5	2	.	.	.	.
Cc1ccc(NC(=O)CN(C)C(=O)c2cccnc2Nc2cccc(C(F)(F)F)c2)cc1	44*	114	1	13*	36*	5	16	5.8*	10	2	ADAM10 counter=52*;ADAM17 confirm=28*
O=C(Nc1ccc(S(=O)(=O)Nc2nccs2)cc1)c1cc(-c2ccccc2)nc2ccccc12	74*	98	0	8	27*	-2	76*	38*	9	2
O=[N+]([O-])c1ccc2c(c1)CO[C@]21O[C@H](CCO)C[C@H](O)[C@H]1O	1	.	0	-4	-13	.	.	.	.	.
Cc1noc(NS(=O)(=O)c2ccc(NC(=O)/C=C/c3ccc(Br)cc3)cc2)c1C	82*	109	1	-2	22*	0	67*	33*	0	0
FC(F)(F)c1ccc2c(c1)N1CCCC1CN2 (centres undefined)	12	100	1	-16	-38	1	.	.	.	.
O=C(CSc1nnc(SCc2ccccc2)s1)NNC(=S)Nc1ccccc1	43*	102	-1	8	24*	30	52*	18*	0	1	dCAG dye DR=>30
O=C(Nc1ccc(S(=O)(=O)Nc2nccs2)cc1)/C(=C/c1ccccc1Cl)NC(=O)c1ccccc1	78*	124	0	8	32*	3	68*	35*	1	0
COc1ccc(-c2nc(C#N)c(N3CCC(C(N)=O)CC3)o2)cc1	0	114	5	-269	i	6	.	.	.	.
CC(C)=CCc1c2c(c3occ(-c4ccc(O)cc4)c(=O)c3c1O)C=CC(C)(C)O2	36*	103	0	9.5*	19	21	31	13*	.	.	ADAM10 counter=21*;ADAM17 confirm=15*
CN(CCc1ccccc1)C(C(=O)Nc1ccc2c(c1)OCCO2)c1ccnc2ccccc12 (centres undefined)	5	.	0	2	4	-1	.	.	.	.
CC(C)=CCc1c2c(c3occ(-c4ccc(O)c(O)c4)c(=O)c3c1O)C=CC(C)(C)O2	47*	90	0	11*	7	7	43*	28*	.	.	ADAM10 counter=13;ADAM17 confirm=8
CCC1CCCCN1C(=O)COc1cccc2c1CCN(C)C2=O (centres undefined)	0	110	0	-5	-4	9	.	.	.	.
Cc1[nH]n2c(=O)cc(-c3ccc([N+](=O)[O-])cc3)nc2c1-c1ccccc1	91*	101	1	8	23*	4	87*	63*	2	1
S=c1[nH]nc(COc2ccccc2)n1/N=C/C(Cl)=C/c1ccccc1	52*	.	-1	5	20*	17	72*	34*	3	1	dCAG dye DR=i
SMILES	rCAG binder	DSG3 Ab inh	KLK7 zymogen act	ADAM17 inh	ADAM10 inh	MPTP inh	rCAG binder conf	DNA CAG counter	ADAM10 confirm	ADAM17 counter	others
Cc1ccc(S(=O)(=O)Nc2ccccc2-c2ccccc2NS(=O)(=O)c2ccc(C)cc2)cc1	74*	102	-1	5	21*	24	89*	59*	0	0
Cc1ccc(Sc2ccc(/C=C3/C(=O)NN(c4ccccc4)C3=O)o2)cc1	35*	95	0	8.8*	20	13	81*	46*	.	.	ADAM10 counter=15;ADAM17 confirm=7
Fc1ccccc1-c1n[nH]c(=S)n1N=Cc1ccc(OCc2ccccc2)cc1	70*	.	1	8	25*	.	58*	20*	6	2
COc1ccc(NC(=O)Nc2cccc3c2O[C@H](CN(C)C(=O)Nc2ccc(OC)cc2)[C@@H](C)CN([C@H](C)CO)C3=O)cc1	2	99	1	-4	0	0	.	.	.	.
CN(C)/C=C/C(=O)c1ccc([N+](=O)[O-])c(CS(=O)(=O)c2ccccc2)c1	35*	98	0	9.3*	16	0	4	3	.	.	ADAM10 counter=9;ADAM17 confirm=8.7*
CC(C)N1CCCCC(NC(=O)c2cccs2)C1=O (centres undefined)	2	.	0	-9	-11	.	.	.	.	.
CN1C(=O)c2cc(NC(=O)C3CCCCC3)ccc2OC[C@H]2O[C@@H](CC(=O)NC3CCCC3)CC[C@H]21	5	.	1	5	9	.	.	.	.	.
Cc1cc(C)nc(NC(=O)C(c2ccccc2)c2ccccc2)c1	3	104	0	6	10	0	.	.	.	.

Screens from PubChem.
